Bioassay records: PubChem, several laboratories
Most compounds without a hit are left out; they make up all but 4.2% or so of the library.
CHOP inhibitor: blocks CHOP induction under ER stress; CHO-K1 CHOP-promoter luciferase, tunicamycin-induced, 15-18 h; inhibition, % at 10 µM; 220,000 compounds, 3.8% hits;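 active = compounds that reduced the stress-induced luciferase reporter signal by more than about 70% of percent inhibition, limit read from the data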;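 note: 0% = tunicamycin plus vehicle and 100% = wells without tunicamycin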
S1P4 antagonist: human S1P4 receptor antagonism; S1P4-expressing cells, antagonist mode, reporter read-out; inhibition, % at 4.98 µM; AID 1510; 220,000 compounds, 0.26% hits; O95977; in the data active = inhibition above about 29%;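 note: 0% = wells stimulated with agonist and 100% = vehicle wells without agonist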
Hsp70 activator: Hsp70 transcriptional activation, primary screen; HeLa Hsp70 promoter luciferase reporter, luminescence; scaled: vehicle 0, proteasome-inhibitor control 100%; activation, % at 10 µM; 200,000 compounds, 0.04% hits; AID 1203;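 active = activation above the mean across all tested compounds plus 3 SD, cutoff set per campaign, cut at about 5.5% in these data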;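 note: 100% = MG132 at 30 µM as the positive control and 0% = DMSO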
S1P4 ag: human S1P4 receptor agonism; S1P4-expressing cell line, agonist reporter assay; activation, % at 4.98 µM; 220,000 compounds, 0.35% hits; AID 1509; in the data active = activation above about 11%;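 note: 0% = DMSO vehicle and 100% = reference agonist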
S1P4 antag cf: human S1P4 antagonism, confirmation; shares compounds with S1P4 antagonist; S1P4-expressing cell line, antagonist mode, reporter read-out; inhibition, % at 4.98 µM; 520 compounds, 71% hits; AID 1524; in the data active = inhibition above about 30%
S1P1 antagonist: counter-screen for S1P4 antagonists: antagonists of human S1P1. shares compounds with S1P4 antagonist. cell-based S1P1 antagonist counterscreen, inhibition. inhibition, % at 4.98 µM. 520 compounds, 37% hits. AID 1564; in the data active = inhibition above about 40%;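 note: receptor stimulated with S1P near its EC80; 0% = agonist stimulated wells and 100% = vehicle only wells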
Target sequence (P21453 whole entry, looked up): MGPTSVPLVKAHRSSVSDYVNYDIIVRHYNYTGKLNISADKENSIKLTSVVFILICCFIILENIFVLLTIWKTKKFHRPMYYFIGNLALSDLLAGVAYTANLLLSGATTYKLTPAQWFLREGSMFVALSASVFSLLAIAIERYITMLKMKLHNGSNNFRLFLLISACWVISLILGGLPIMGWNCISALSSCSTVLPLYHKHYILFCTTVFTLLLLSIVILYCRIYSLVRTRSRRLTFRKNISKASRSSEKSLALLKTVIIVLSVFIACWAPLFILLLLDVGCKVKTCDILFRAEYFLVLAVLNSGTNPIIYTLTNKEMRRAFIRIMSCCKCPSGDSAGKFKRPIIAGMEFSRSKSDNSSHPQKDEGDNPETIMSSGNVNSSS
The depositor's hits bear a star; . = no result shown.

SMILES | CHOP inhibitor | S1P4 antagonist | Hsp70 activator | S1P4 ag | S1P4 antag cf | S1P1 antagonist
Cc1ccc2cc(/C=C/C(=O)c3ccco3)c(Cl)nc2c1 | -51 | 37* | . | -1 | 68* | 0
OC(CNCCc1ccccc1)COc1ccc(OCC(O)CNCCc2ccccc2)cc1 (stereo unspecified) | -21 | 32* | . | -1 | 55* | 39
S=c1[nH]nc(-c2ccncc2)n1/N=C/c1cn(-c2ccccc2)nc1-c1ccccc1 | -41 | -4 | . | 0 | . | .
O=C(COC(=O)c1n[nH]c(=O)c2ccccc12)c1ccc(Cl)cc1 | -29 | -4 | 0 | 0 | . | .
Cc1ccc(NC(=O)/C=C/c2cccc(C(F)(F)F)c2)cc1 | 35 | -2 | 0 | 0 | . | .
COc1ccc(N2COC3c4cccc5cccc(c45)C32)cc1 (stereo unspecified) | 36 | 10 | 0 | 0 | . | .
COc1ccc(CNC(=O)c2ccc(C(C)(C)C)cc2)cc1 | -2 | -6 | 0 | 0 | . | .
Cc1n[nH]c(C)c1N1C(=O)c2cccc3c(Br)ccc(c23)C1=O | 8 | 70* | -1 | 1 | 79* | 93*
CCOC(=O)CN1C(=O)S/C(=C/c2ccc(N3CCCCC3)o2)C1=O | 1 | -1 | 0 | 1 | . | .
Cn1nc(-c2ccc(Cl)cc2)nc2c(=O)n(C)c(=O)nc1-2 | . | 90* | 0 | -9 | 110* | 88*
COc1ccc2[nH]cc(C(=O)CN(C)CCc3ccc(OC)c(OC)c3)c2c1 | 28 | -24 | 0 | -1 | . | .
COc1ccccc1NC(=O)C(C/C=C(\C)Cl)C(C)=O (stereo unspecified) | -51 | -8 | 0 | 1 | . | .
CN(NC(=O)Nc1ccc(Cl)cc1)c1c(Cl)c(Cl)nn1C | 7 | 53* | 0 | -3 | 47* | 6
CCn1c(SCC(=O)Nc2nc(-c3ccc(C)cc3)cs2)nnc1-c1ccccc1 | 40 | 1 | 0 | 2 | . | .
COc1ccc(CCNC(=O)Nc2cccc([N+](=O)[O-])c2)cc1 | -10 | -7 | 0 | 1 | . | .
CCCN1C(=O)/C(=C/c2ccc(OCC(=O)OCC)cc2)NC1=S | 3 | 30* | 0 | -1 | 12 | 11
Cc1ccc(C)n1-c1ccc(C(=O)N2CCC(C(N)=O)CC2)cc1 | 8 | 44* | 0 | 0 | -1 | 0
CCCC(=O)c1ccc(N2CCCC2)c(F)c1 | 12 | -15 | 0 | -1 | . | .
CCOC(=O)c1cnc(SC2CC(=O)N(c3ccc(C)cc3)C2=O)nc1N (stereo unspecified) | 1 | 44* | 0 | -2 | 14 | 16
O=c1sc2ccccc2n1Cc1ccccc1 | 25 | 14 | 0 | 1 | . | .
CC(C)C(=O)N1CCN(c2ccc(NC(=O)c3ccc([N+](=O)[O-])o3)cc2)CC1 | -20 | 70* | 1 | -5 | 88* | 66*
CCCCC(CC)c1nnc(NC(=O)c2cccs2)s1 (stereo unspecified) | 27 | 29* | 0 | 0 | 6 | -15
Nc1cccc(-n2nncc2-c2ccc(Cl)cc2)c1 | 17 | 32* | 0 | -1 | 7 | 13
Cc1ccc(C)c(N(C(=O)Cn2nnc3ccccc32)C(C(=O)NCc2ccco2)c2ccncc2)c1 (stereo unspecified) | -7 | 34* | 0 | -1 | 0 | 15
O=C(c1ccccc1)c1ccccc1N1C(=O)C=CC1=O | 14 | 38* | . | -1 | 104* | 9
SMILES | CHOP inhibitor | S1P4 antagonist | Hsp70 activator | S1P4 ag | S1P4 antag cf | S1P1 antagonist
CC(NC(=O)CN(c1cccc(C(F)(F)F)c1)S(=O)(=O)c1ccc(Cl)c([N+](=O)[O-])c1)c1ccccc1 (stereo unspecified) | -33 | 44* | 0 | 0 | 87* | 53*
CCn1c(Cl)c(C=O)s/c1=N\S(=O)(=O)c1ccccc1 | 105* | 88* | . | -3 | 120* | 119*
N#Cc1cccnc1Nc1ccc(Cl)cc1 | 18 | -12 | 0 | 3 | . | .
COC(=O)c1ccc(N2CCN(S(=O)(=O)c3c(C)cc(C)cc3C)CC2)c([N+](=O)[O-])c1 | 31 | 0 | 0 | 1 | . | .
CN(c1ccccc1)S(=O)(=O)c1ccc(Cl)nc1 | -2 | -8 | 0 | -1 | . | .
O=C(NC(Cc1ccccc1)C(=O)Oc1ccc2c(C(F)(F)F)cc(=O)oc2c1)OCc1ccccc1 (stereo unspecified) | 34 | 30* | 0 | 0 | 47* | 24
